Source: PubChem (National Center for Advancing Translational Sciences (NCATS))
Shown are actives, neighbours in structure and some others; about 6% of the full set was active somewhere.
D3 antag: blocks the human D3 dopamine receptor; P35462; D3R cells, DiscoveRx beta-arrestin luminescence, antagonist mode; active compounds read low; max response, negative = inhibition, %; 360,000 compounds, 2.5% hits; AID 652054; in the data active = max response below about -50%; inconclusive = no clear call, values can overlap the other calls; note: % is set by controls: 0 for no effect and ±100 for the full control effect
Target sequence (P35462 whole entry, looked up): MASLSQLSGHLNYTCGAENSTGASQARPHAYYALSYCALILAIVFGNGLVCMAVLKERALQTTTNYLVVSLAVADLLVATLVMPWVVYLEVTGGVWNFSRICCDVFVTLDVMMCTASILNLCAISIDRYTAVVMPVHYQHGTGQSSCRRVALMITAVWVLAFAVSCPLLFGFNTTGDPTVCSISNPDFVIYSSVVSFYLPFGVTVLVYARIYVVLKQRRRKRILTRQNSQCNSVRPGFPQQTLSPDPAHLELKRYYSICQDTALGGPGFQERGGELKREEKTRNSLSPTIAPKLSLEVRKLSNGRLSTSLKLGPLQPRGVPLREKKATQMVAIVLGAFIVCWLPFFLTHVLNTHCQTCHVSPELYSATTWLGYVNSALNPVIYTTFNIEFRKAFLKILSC
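Cells expressing the human receptor were seeded at 1500 cells/well, incubated overnight at 37 degrees C in 5% CO2, then exposed to library compounds with dopamine controls for 90 minutes at 37 degrees C before luminescent detection.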
D1 agonist: activates the human D1 dopamine receptor | P21728 | 360,000 compounds, 1% hits | activation, % at 2 µM | HEK293 T-REx D1 cells, calcium flux, agonist mode; in the data active = activation above about 30%; note: 0% is about no effect
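Inducible HEK293 T-REx D1 cells, force-coupled to calcium signalling, were plated at 4000 cells/well with tetracycline and held overnight at 30 C. After no-wash calcium dye loading, compound-evoked calcium rise over 180 s flagged agonists.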
D1 potentiator: potentiators of human D1 dopamine receptor. 360,000 compounds, 0.036% hits. potentiation, % at 10 µM. HEK293 TREx D1 cells, calcium flux, dopamine EC20 potentiation. P21728; in the data active = potentiation above about 30%; note: 0% is about no effect
D3 ag: agonists of human D3 dopamine receptor. max activation, %. AID 652048. 410,000 compounds, 0.58% hits. P35462. D3R DiscoveRx beta-arrestin cells, luminescence, 90 min; in the data active = max activation above about 30%; note: 0% is about no effect
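Agonist-mode cell screen: cells plated at 1500/well and incubated overnight at 37 °C, then exposed to library compounds for 90 min at 37 °C. Detection reagent was added for 30–60 min at room temperature, and luminescence was read.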
D1 antagonist: human D1 dopamine receptor antagonism; HEK293 TREx D1 cells, calcium flux, dopamine EC80; active compounds read low; activity change, negative = inhibition, % at 10 µM; P21728; 360,000 compounds, 3.2% hits; in the data active = activity change below about -30%; note: % is set by controls: 0 for no effect and ±100 for the full control effect
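Kinetic fluorescence of a calcium dye serves as the read-out. D1-expressing Hek293 Trex cells, induced overnight at 30 C, are exposed to compound for 180 s before an EC80 dopamine addition, then read 180 s further.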
The depositor's hits bear a star; ? = inconclusive; / = no result given.

SMILES | D3 antag | D1 agonist | D1 potentiator | D3 ag | D1 antagonist
Cc1ccc(NC(=O)Cn2c(=O)ccc3cc(S(=O)(=O)N4CCC(C)CC4)ccc32)cc1C | / | 1 | 3 | -5 | -9
COc1ccc(NC(=O)CSc2nncs2)cc1S(N)(=O)=O | 19 | 4 | -2 | 9 | -32*
Cc1nc2sccn2c(=O)c1S(=O)(=O)Nc1cc(Cl)ccc1O | / | 17 | 1 | -1 | -9
Cc1cc(C)c2c(CC(=O)Nc3c(C(=O)c4ccc(F)cc4)oc4ccccc34)coc2c1 | / | 4 | 2 | 9 | -2
CN(C)c1ccc(/C=N/N(CCO)C2=NS(=O)(=O)c3ccccc32)cc1 | ? | 40* | 2 | -5 | 7
COc1ccc(CCNC(=O)Cn2c(-c3cccs3)cc3cc(F)ccc32)cc1OC | / | 4 | -4 | 5 | -17
O=C(NCc1ccco1)C1CCN(C(=O)c2cc3sccc3n2Cc2ccc(F)cc2)CC1 | 3 | 12 | -4 | 12 | -32*
Clc1ccc(CN2CCC(Cc3ccccc3)CC2)cc1 | -96* | 0 | -8 | -12 | -2
O=C(Nc1ccc(C(=O)NCCCN2CCN(c3ccc(F)cc3)CC2)cc1)C1=CSCCO1 | -92* | 62* | -17 | -22 | -78*
Cc1ccccc1C(=O)NCC(=O)OCCCOC(=O)CNC(=O)c1ccccc1C | -15 | 3 | 1 | -14 | 3
O=C1CCCN1CCC1CCCCN1Cc1nc(-c2cnccn2)no1 (stereo not drawn) | -3 | 9 | -9 | -2 | -28
CC(C)(C)n1nnnc1C(c1ccccc1)N1CCN(C(=O)c2ccco2)CC1 (stereo not drawn) | 0 | / | / | 56* | /
Cc1ccc(Cn2ccc(NC(=O)c3nn(C)cc3Cl)n2)cc1 | -13 | 3 | -3 | 6 | -1
COc1ccccc1/C=C/C(=O)c1ccc(Cl)cc1 | -7 | 12 | -6 | -50 | -36*
O=S(=O)(c1ccc(F)cc1F)N1CCCN(c2ccc(C(F)(F)F)cn2)CC1 | -21 | 3 | -3 | -2 | 1
COc1cc(-c2nn3c(COc4ccccc4)nnc3s2)cc(OC)c1OC | -18 | 1 | -3 | -2 | 3
O=C(Nc1cccc(Cl)c1Cl)c1cc(S(=O)(=O)N2CCC3(CC2)OCCO3)ccc1F | / | -1 | 1 | -4 | -4
Cc1nn2c3c(cnc2c1-c1ccc(Cl)cc1)C(=O)CC(c1ccco1)C3 (stereo not drawn) | -52* | 5 | 0 | 0 | -12
CC12CCC(=O)N1C(C(=O)N1CCN(S(=O)(=O)c3ccc(F)c(F)c3)CC1)CS2 (stereo not drawn) | 1 | 0 | -8 | 9 | -1
O=C(CSc1nnc(CNC(=O)c2c(F)cccc2Cl)o1)Nc1cccc(F)c1 | / | 8 | -3 | -2 | -33*
CCOC(=O)c1cc2n(c1/N=C/N(C)C)-c1ccccc1C2=O | 48 | 90* | -5 | 3 | -10
c1ccc(C2=NNC(c3ccco3)=Nc3ccccc32)cc1 | 0 | 5 | 3 | -1 | -32*
CCn1c(C(=O)NCc2cccc(Br)c2)cc2oc3ccccc3c21 | / | 11 | -3 | -10 | 23
C=Cc1ccc(CC2(C)C(=O)Nc3c(Cl)cccc32)cc1 (stereo not drawn) | -67* | / | / | -4 | /
COc1ccc(NC(=O)C2(C)Cc3c(-c4cccc(C(N)=O)c4)ccnc3O2)cc1 (stereo not drawn) | 9 | / | / | -7 | /
SMILES | D3 antag | D1 agonist | D1 potentiator | D3 ag | D1 antagonist
Cc1ccc(CN2CCC(c3nc4ccc(Cl)cc4[nH]3)CC2)cc1 | -93* | 19 | -6 | -37 | -31*
COc1cc(OC)c(NC(=O)c2c(C)oc3ncnc(N4CCCCC4)c23)cc1Cl | / | 0 | -6 | 1 | 8
O=S(=O)(c1ccccc1)N1CCN(c2nc(-c3ccc(F)cc3)nc3cc(Cl)ccc23)CC1 | / | 0 | 14 | / | 2
Cc1nn(C)c(C)c1N1C(=O)c2cccc3c(N)ccc(c23)C1=O | 17 | 356* | 6 | 2 | -27
O=C(N/N=C/c1ccncc1)c1cc2c(ccc3ccccc32)o1 | 0 | 2 | 0 | 0 | -32*
CCOc1ccc(N2C(=O)c3ccccc3C2=O)cc1 | 12 | 0 | -5 | -2 | -18
COc1ccc(NC(=O)NNC(=O)CCc2ccc(O)c(O)c2)cc1OC | -3 | 4 | 0 | 51* | -1
Nc1nc2ccccc2cc1C(=O)NCCCCc1ccccc1 | 4 | / | / | 5 | /
CCCCC[C@@H](C)N1C[C@@H](COCc2ccccc2)Oc2cc(N3CC[C@H](N(C)C)C3)ccc2S1(=O)=O | 1 | / | / | -2 | /
CCOc1ccccc1NC(=O)CN(c1cc(C)cc(C)c1)S(=O)(=O)c1c(C)noc1C | 0 | 0 | 0 | -8 | -40*
N#Cc1ccc(OCC(=O)N/N=C/C2CC=CCC2)cc1 (stereo not drawn) | 4 | 3 | -4 | -3 | -7
C/C(=N\NC(=O)c1ccc(Cl)cc1)c1ccccn1 | -106* | 3 | -2 | -35 | -15
COc1cccc(N2CCN(c3ccc4nnc(CCC(=O)O)n4n3)CC2)c1 | / | 0 | 4 | 5 | 22
CCc1cccc(CC)c1NC(=O)CO/N=C(\N)CC(=O)NC1CCCCC1 | 15 | 3 | -1 | -10 | 1
Cc1ccc(N(CC(=O)NCCSc2ccccc2)S(=O)(=O)c2ccc(F)cc2)cc1 | / | 19 | -2 | -18 | -31*
Cc1onc(-c2ccccc2Cl)c1C(=O)N1CCN(S(=O)(=O)c2ccc(F)c(F)c2)CC1 | 13 | 2 | 5 | 6 | 13
COc1ccc(C(=O)Nc2cccc(/C(C)=N/NC(=O)c3ccc([N+](=O)[O-])cc3)c2)cc1OC | 8 | 0 | -10 | 6 | -34*
Oc1ccc(N=C/C=C/c2cccc(Br)c2)cc1-c1nc2ccccc2s1 | -2 | -2 | -6 | -5 | -11
COc1cc(C(c2sc3nc(C)nn3c2O)N2CCC3(CC2)OCCO3)cc(OC)c1OC (stereo not drawn) | -51* | 1 | -2 | 2 | -9
CC(C)C[C@@H](C(=O)NCc1ccco1)N1C(=O)N2CCc3c([nH]c4ccccc34)[C@@]2(C)C1=O | -20 | 2 | 2 | -5 | 1
O=C(Nc1ccccc1)c1nc[nH]c1C(=O)NCc1ccccc1 | 4 | -3 | 5 | 5 | /
COc1cccc(C(=O)Nc2ccccc2OCc2cc(=O)n3cc(C)ccc3n2)c1 | / | -2 | -1 | 2 | 4
O=S1(=O)CC(N2CC=CC2)CN1Cc1cn(Cc2ccc(F)cc2)nn1 (stereo not drawn) | -52* | / | / | -3 | /
O=C(Cc1c(Sc2ccccc2)c2ccccc2n1Cc1ccccc1)NCCO | -73* | 5 | -2 | -24 | 2
CSc1ccc(OC2(C)CCN(Cc3ccc(-c4ccccn4)cc3)C2)cc1 (stereo not drawn) | -55* | / | / | 1 | /
